In all, about 360,000 compounds went through this assay and about 25,000 (6.9%) were called active. Inconclusive results (about 9%) are left out. This is one part of a sample in which actives are shown more often than they occur. Calls come from the whole dose curve; as a rule, active = well fitted inhibition curve with a large enough effect; inconclusive = small, poorly fitted or top-dose-only effect; inactive = flat fitted curve, though single readings scatter.
Potency is the fitted concentration of half-maximal effect.

Chain of Luciferin 4-monooxygenase (Photinus pyralis) (P08659 whole entry, looked up): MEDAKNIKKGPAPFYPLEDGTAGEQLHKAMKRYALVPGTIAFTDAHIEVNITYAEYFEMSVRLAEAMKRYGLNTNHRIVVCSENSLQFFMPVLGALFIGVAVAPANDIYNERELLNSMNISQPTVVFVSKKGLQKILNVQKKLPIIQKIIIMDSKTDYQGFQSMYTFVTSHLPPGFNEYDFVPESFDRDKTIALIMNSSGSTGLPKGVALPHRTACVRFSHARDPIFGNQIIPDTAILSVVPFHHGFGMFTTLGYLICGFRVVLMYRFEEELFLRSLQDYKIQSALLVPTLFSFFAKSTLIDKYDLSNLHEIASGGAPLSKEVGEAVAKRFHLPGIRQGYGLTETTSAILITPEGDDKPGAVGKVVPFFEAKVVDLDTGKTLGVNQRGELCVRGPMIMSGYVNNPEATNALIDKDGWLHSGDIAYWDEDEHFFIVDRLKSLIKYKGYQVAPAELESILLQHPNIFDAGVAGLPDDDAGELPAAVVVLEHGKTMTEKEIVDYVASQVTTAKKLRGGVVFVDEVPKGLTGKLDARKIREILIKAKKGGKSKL

In this assay the target is Luciferin 4-monooxygenase (Photinus pyralis) (UniProt P08659). The assay can be described thus: qHTS profiling assay for firefly luciferase inhibitor/activator using purifed enzyme and Km concentrations of substrates (counterscreen for miR-21 project).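 For activity change, negative = inhibition: plate controls were vehicle for no effect and reference inhibitor for full effect.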 Note: nearly all actives have a fitted effect of over 55% in size. The settings on record: purified FLuc, luminescence inhibition; series mostly up to 57.5 µM; activity change, negative = inhibition: at the top concentration. The gist of the method:
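Purified P. pyralis luciferase, 10 nM final, with Km-level 10 uM D-luciferin and 10 uM ATP in 50 mM Tris acetate pH 7.5, 10 mM Mg acetate, 0.01% Tween-20, 0.05% BSA; 6-point qHTS titration about 60 µM downward; luminescence read.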
As to `CCn1c(SCc2ccccc2)nc2c(c1=O)SCC2`, the “activity change, negative = inhibition” value is -2.37% (inactive).
Still for that read-out and setting: the value for `CCOCCn1ccc2c(OCC(=O)NCc3ccc(C)cc3)cccc2c1=O` was -7.32% (inactive).
For the molecule `O=C(O)COc1ccc(-c2nccc(-c3cccs3)n2)cc1`, the Potency was 1.51 µM (active).
Consider `CC(=O)c1sc(N/N=C\c2ccc(C)cc2)nc1C`, for which the Potency was 2.39 µM (active).
The same measure, in the same setting: with `CNc1nc(Nc2ccc(C)c(Cl)c2)nc(N)c1[N+](=O)[O-]` the figure was 4.78 µM (active).
For the molecule `Cc1cc(C)cc(OCC(=O)Nc2ccc(N3CCOCC3)cc2N2CCOCC2)c1`, the “activity change, negative = inhibition” value was 1.89% (inactive).
Regarding `C=CCNC(=O)c1csc(-c2ccccc2)n1`, the “activity change, negative = inhibition” value was -1.52% (inactive).
With `COc1ccc(NC(=O)c2cn(-c3ccccc3)nc2SC)cc1`, the Potency was 15.1 µM (active).
Consider `C/C(=N\NS(=O)(=O)c1ccc(Br)cc1)c1cccs1`, for which the “activity change, negative = inhibition” value is -1.87% (inactive).
Still for that read-out and setting: the value for `CCOc1ccc(NC(=O)NNC(=O)c2ccc(Cl)cc2Cl)cc1` was -1% (inactive); that for `Cc1ccc(Nc2nnc(SC(C)C(=O)NC3CC3)s2)cc1` (configuration not stated) was -20.7% (inactive).
Consider `CCCC(=O)Nc1ccc2c(c1)nc(CCNC(=O)c1ccco1)n2C`, for which the “activity change, negative = inhibition” value is -1.08% (inactive).
On to `COc1cccc(NC(=O)c2ccccc2SC)c1`, for which the “activity change, negative = inhibition” value is -17.2% (inactive).
For `CCN(C(=O)CSc1nnc(C)n2c1cc1occc12)c1ccccc1`, the “activity change, negative = inhibition” value was -7.06% (inactive).
As to `COCCNC(=O)c1ccccc1-c1nc(-c2ccccc2Cl)no1`, the Potency is 12 µM (active).
With `O=C(CCNS(=O)(=O)c1ccccc1C(F)(F)F)Nc1ccncc1`, the “activity change, negative = inhibition” value is 6.96% (inactive).
In the case of `CCC(C)(C)NC(=O)CN(Cc1cccs1)C(=O)CNS(=O)(=O)c1ccc(F)cc1`, the “activity change, negative = inhibition” value is 0.549% (inactive).
Still for that read-out and setting: the value for `O=C(NCCc1ccc(C(F)(F)F)cc1)c1ccc2c(c1)OCO2` was 3.23% (inactive); that for `COc1ccc(N2CCN(C3=NS(=O)(=O)C(c4cccc(Br)c4)=C3C)CC2)cc1` was 5.84% (inactive).
`CCn1c(=O)n(CC)c2cc(N3CCCC3)c(NC(=O)c3ccccc3Br)cc21`: the “activity change, negative = inhibition” value is 3.02% (inactive).
Regarding `CCOC(=O)C1CCCN(Cc2nc(N)nc(Nc3ccc(C)cc3)n2)C1` (configuration not stated), the “activity change, negative = inhibition” value was 2.54% (inactive).
Regarding `O=C(NCCc1ccc(F)cc1)c1ccc(S(=O)(=O)N2CCCCC2)cc1`, the “activity change, negative = inhibition” value was -2.12% (inactive).
As to `COc1ccc(CCC(=O)NCCc2csc(-c3ccc(Cl)cc3)n2)cc1`, the “activity change, negative = inhibition” value is -10.6% (inactive).
Same read-out and setting: the value for `CC(=O)NC(c1cccs1)c1cc(Br)c2cccnc2c1O` (configuration not stated) was -0.554% (inactive); that for `CN(Cc1ccccc1)C(=O)c1cn(C)c2ccc(S(=O)(=O)N3CCCCC3)cc2c1=O` was -4.69% (inactive).
As to `Cc1cccc(NC(=O)Cn2c(=O)n(CCC(C)C)c(=O)c3cccnc32)c1`, the “activity change, negative = inhibition” value is -4.8% (inactive).
As to `Cc1ccc2c(=O)cc(C(=O)Nc3sc4c(c3C(=O)NCc3cccnc3)CCCC4)oc2c1`, the “activity change, negative = inhibition” value is -3.36% (inactive).
With `CCn1c(C)c(C)c2cc(C(=O)NCCc3cc(OC)ccc3OC)ccc21`, the “activity change, negative = inhibition” value was -18.4% (inactive).
In the case of `COc1ccc(S(=O)(=O)N(CC(=O)N/N=C/c2ccc(C(=O)O)cc2)Cc2ccccc2)cc1OC`, the “activity change, negative = inhibition” value is 2% (inactive).
Consider `Cc1ccc(Nc2nc(Cl)c(C=O)s2)cc1`, for which the Potency was 12 µM (active).
Turning to `Cc1oc(-c2ccccc2F)nc1CN1CCC(C(=O)NCCc2ccc(Cl)cc2)CC1`, the “activity change, negative = inhibition” value was -14.6% (inactive).
For `O=C(c1ccc2ccccc2n1)N1CCN(c2ccccc2Cl)CC1`, the Potency was 16.9 µM (active).
Regarding `O=C(OCC(=O)N1CCCCCC1)c1cnc(Cl)c(Cl)c1`, the “activity change, negative = inhibition” value was -4.72% (inactive).
For `COc1ccc(-n2ccnc(NCCc3ccc(Cl)cc3)c2=O)cc1OC`, the “activity change, negative = inhibition” value is -9.74% (inactive).
On to `CCOC(=O)N1CCN(C(=O)C(=O)Nc2sc3c(c2C#N)CC(C)(C)OC3)CC1`, for which the Potency was 16.9 µM (active).
Turning to `O=C(NCc1cccs1)c1cc(-c2ccccn2)nc2ccc(Br)cc12`, the “activity change, negative = inhibition” value is 4.27% (inactive).
Consider `CCCCC12CN3CC(C)(CN(C1)C3c1ccc(O)c(OC)c1)C2=O` (configuration not stated), for which the “activity change, negative = inhibition” value was -9.79% (inactive).
For `O=C(COc1ccccc1)Nc1ccc(C(=O)N2CCCC2)cc1`, the “activity change, negative = inhibition” value is -0.942% (inactive).
As to `Cc1cccc(C)c1NC(=O)CN1C(=O)C(C)Oc2ccccc21` (configuration not stated), the “activity change, negative = inhibition” value is 1.07% (inactive).
For `CC(C)c1cc(C(N)=O)c(NC(=O)c2cccc(COc3ccc(Br)cc3)c2)s1`, the Potency is 19 µM (active).
As to `Cc1ccc(S(=O)(=O)N(C)C)cc1NC(=O)c1ccc(-n2cncn2)c([N+](=O)[O-])c1`, the “activity change, negative = inhibition” value is -3.04% (inactive).
Same read-out and setting: with `COc1ccccc1NC(=O)CN1C(=O)c2ccccc2Sc2ccc(C(=O)N3CCCC3)cc21` the figure was -10.2% (inactive); with `CC(C)N(C(=O)CSc1nnc(NC2CC2)s1)c1ccccc1`, 1.23% (inactive).
In the case of `O=c1[nH]c2cccnc2n1-c1ccc([N+](=O)[O-])cc1`, the “activity change, negative = inhibition” value is -0.226% (inactive).
Take `CN(Cc1nc(-c2cnccn2)no1)Cc1n[nH]c2c1CCCCC2`: the “activity change, negative = inhibition” value was 2.36% (inactive).
For `Cc1ccccc1NC(=O)c1c(NC(=O)c2ccccc2F)sc2c1CCC(C)C2` (configuration not stated), the “activity change, negative = inhibition” value was -1.42% (inactive).
Consider `O=C(/C=C/c1ccc(Cl)cc1Cl)NCc1ccco1`, for which the Potency is 7.57 µM (active).
As to `O=C(Nc1cc(-c2nc3ccccc3o2)ccc1Cl)c1cc([N+](=O)[O-])ccc1N1CCOCC1`, the “activity change, negative = inhibition” value was -12.3% (inactive).
Consider `Cc1ccc(-c2nc(CS(=O)(=O)CC(=O)NCc3ccccc3Cl)c(C)o2)cc1`, for which the “activity change, negative = inhibition” value was 2.41% (inactive).
In the case of `Oc1ccccc1-c1nc(/C=C/c2ccc(F)cc2)no1`, the Potency is 0.757 µM (active).
Turning to `CC1(C)C(c2cccs2)=[N+]([O-])C2(CCCCC2=O)N1O` (configuration not stated), the “activity change, negative = inhibition” value was -7.11% (inactive).
As for `O=C(CCSCc1cccc(F)c1)NCc1ccccc1`, the “activity change, negative = inhibition” value was -13.1% (inactive).
On to `S=c1[nH]nc(/C=C/c2ccccc2)o1`, for which the Potency was 26.9 µM (active).
On to `CCOC(=O)c1ccc(CSc2nnc3cc(C)c4ccccc4n23)cc1`, for which the “activity change, negative = inhibition” value is -16.9% (inactive).
On to `Cc1cc2nc(SCCN3CCOCC3)[nH]c2cc1C`, for which the Potency is 19 µM (active).
Consider `NNC(=O)c1cccc(COCC(F)(F)C(F)F)c1`, for which the “activity change, negative = inhibition” value was 6.5% (inactive).
On to `CN(CC(=O)Nc1ccc(Cl)cc1)CC(=O)Nc1cccc2ccccc12`, for which the “activity change, negative = inhibition” value was 2.54% (inactive).
With `COc1ccc2nc(SCc3ccccc3)nc(C)c2c1`, the Potency is 2.69 µM (active).
Regarding `Cc1ccc(OCC(=O)NCCCNC(=O)c2cccnc2)cc1C`, the “activity change, negative = inhibition” value was -0.246% (inactive).
For `COc1ccc(S(=O)(=O)NCC2CCCN(C(=O)c3occc3C)C2)cc1` (configuration not stated), the “activity change, negative = inhibition” value is -1.96% (inactive).
Turning to `COc1ccc2c(C)c(CCC(=O)NC3CC3)c(=O)oc2c1C`, the “activity change, negative = inhibition” value was -18.3% (inactive).
With `Cn1c(SCC(=O)N2CCCC2)nnc1-c1cccs1`, the “activity change, negative = inhibition” value was 0.337% (inactive).
`Cc1nn(Cc2ccccc2)c(C)c1C(=O)NCCCN1CCCC1=O`: the “activity change, negative = inhibition” value is -2.49% (inactive).
In the case of `COc1ccc(NC(=O)NC(C)c2c(-n3cccc3)sc(C)c2C)cc1OC` (configuration not stated), the “activity change, negative = inhibition” value is 2.57% (inactive).
As for `COc1ccccc1CCC(=O)NNC(=O)c1ccncc1`, the “activity change, negative = inhibition” value was 0.895% (inactive).
Consider `O=C(Nc1nnc(S(=O)(=O)N2CCCc3ccccc32)s1)c1cccc(F)c1`, for which the “activity change, negative = inhibition” value was -1.73% (inactive).
As to `Cc1ccc(S(=O)(=O)CC(=O)Nc2nnc(C)s2)cc1`, the “activity change, negative = inhibition” value is 0.491% (inactive).

The values above are taken from PubChem BioAssay AID588342 (National Center for Advancing Translational Sciences (NCATS), 2011).
